In the library only some 2.1% were active in any assay of this set; here they are far more common.
PrP UTR inh = inhibition of PrP 5' UTR reporter expression | inhibition, % (no concentration beside the values) | hit rate 0.35% among 340,000 | cell-based PrP 5' UTR mRNA reporter, plate reader; in the data active = inhibition above about 52%; also: 0 = median of the neutral control wells
CCHFV vOTU inh = blocks the CCHF virus ovarian tumor domain protease. CCHFV vOTU protease, Pep-AMC fluorescence. inhibition, % at 11.5 µM. hit rate 0.55% among 370,000. AID 651958; in the data active = inhibition above about 30%; also: 0% = vehicle wells with enzyme and 100% = no enzyme wells
PrPC TRFRET = inhibitors of human cell surface prion protein PrPC; P04156; TR-FRET read-out; inhibition, % at 13.8 µM; hit rate 0.43% among 370,000; AID 720596; in the data active = inhibition above about 24%; also: 0% = median of the test wells and 100% = reference compound wells
RN4220 kill = kills Staphylococcus aureus RN4220; hit rate 0.33% among 330,000; S. aureus RN4220 growth, OD600, 16 h; inhibition, % (concentration not given with the values); in the data active = inhibition above about 85%;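 also: plate controls were untreated cells for no effect and reference antibiotic for full effect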
PfHsp40 rescue = compounds rescuing yeast from Plasmodium falciparum HSP40 toxicity. S. cerevisiae expressing PfHsp40, growth rescue, ATP luminescence. hit rate 0.68% among 340,000. AID 504582. growth rescue, % at 12.5 µM; in the data active = growth rescue above about 28%, passing the limit was not always enough;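 also: yeast W303a lacking pdr1 and pdr3 grown in galactose medium; growth measured after three days at 30 °C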
ugtP null kill = compounds lethal to S. aureus RN4220 ugtP deletion mutant. OD600 growth, 16 h. growth inhibition, % (test concentration not listed). hit rate 0.54% among 330,000. AID 1259309; in the data active = growth inhibition above about 68%;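 also: plate controls were untreated wells for no effect and antibiotic for full effect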
Active calls of the source: *; ? = inconclusive; / = no result given.

SMILES | PrP UTR inh | CCHFV vOTU inh | PrPC TRFRET | RN4220 kill | PfHsp40 rescue | ugtP null kill
O=C1NC(=S)SC1=Cc1ccccc1Cl | -11 | 11 | 2 | 98* | 3 | 100*
CNc1ccc(Br)cc(C(=O)/C=C/c2cccc(OC)c2)c1=O | -23 | 20 | -4 | 4 | 1 | -6
O=C(CCCOc1ccc(Cl)cc1Cl)NN=Cc1cccc([N+](=O)[O-])c1 | / | / | / | 5 | / | -22
COc1ccc(-c2nnc3c4ccccc4c(C)nn23)cc1 | -40 | -1 | 13 | 3 | 0 | 0
Cc1cc(C)cc(NS(=O)(=O)c2cnc(Cl)c(Cl)c2)c1 | -4 | 24 | 2 | 10 | 0 | -31
O=[N+]([O-])c1ccccc1-c1cc(-c2ccccc2)cc(-c2ccccc2)[n+]1Cc1ccccc1Cl | / | 4 | -14 | 86* | / | 98*
CC(=O)NN=C(c1ccccc1)C(O)c1ccccc1 (stereo unspecified) | / | / | / | 0 | / | 3
CCn1cc(C(=O)O)c(=O)c2cc(F)c(N3CCNCC3)cc21 | 12 | / | / | / | 16 | /
O=C(C1CCN(C2CC(=O)N(c3cccc(Cl)c3)C2=O)CC1)N1CCCC1 (stereo unspecified) | -14 | 7 | -7 | / | 468* | /
O=C(NN=Cc1cn(Cc2ccccc2)c2ccccc12)c1cc(O)cc(O)c1 | / | / | / | -3 | / | 3
COc1cc(C=NNC(=O)c2cc(-c3c(C)nn(-c4ccccc4)c3C)n[nH]2)ccc1O | / | / | / | 62 | / | 95*
Cc1ccc(S(=O)(=O)NN=Cc2ccc(Cl)c([N+](=O)[O-])c2)cc1 | / | / | / | 2 | / | -18
CC(=O)c1ccc(N2CCN(C(=O)c3cc(-c4ccc5c(c4)OCO5)nc4ccccc34)CC2)cc1 | -21 | 3 | 6 | -10 | 0 | 101*
CCC(C)n1c(=O)c(C(=O)Nc2ccccc2S(N)(=O)=O)c(O)c2ccccc21 (stereo unspecified) | 6 | 20 | 2 | 103* | 0 | 76
COc1ccc2sc(-c3ccccc3OC)c(-c3ccc(OCCN(C)C)cc3)c2c1 | -15 | 4 | 2 | 2 | -1 | 88*
Oc1c(I)cc(Cl)c2cccnc12 | 27 | 8 | -1 | 99* | 246* | 100*
O=C(CCCC(=O)Nc1cccc(Br)c1)N/N=C/c1cc([N+](=O)[O-])ccc1O | -1 | -3 | -6 | / | 0 | /
Oc1ccc(Br)cc1-c1nc2cnccn2c1NC1CCCCC1 | -17 | -8 | 1 | -10 | 94* | -18
CCOC(=O)c1cc(OC(=O)c2cccc([N+](=O)[O-])c2)n(-c2ccccc2)n1 | -4 | -3 | 4 | 0 | 22 | 6
COc1ccc(-c2cn3cc(C(=O)NN)ccc3n2)cc1 | -26 | -70 | 2 | 16 | -1 | 10
CCCC(CN1CCCC1CN1C(N)=NCC1Cc1ccccc1)N1CC(Cc2ccccc2)N(CCc2ccc(Cl)c(Cl)c2)C1=N (stereo unspecified) | / | / | / | 101* | / | 101*
Cn1c(CC(=O)NC(C)(C)CO)c(Sc2ccccc2)c2ccccc21 | -12 | -10 | 0 | -1 | 1 | 11
COCCNC(=O)/C(C#N)=C/c1ccc2c(c1)OCO2 | -1 | -3 | -2 | 7 | -1 | 14
O=C(C1=CC(C2CC2)CC(OCc2ccc(CO)cc2)O1)N1CCN(Cc2ccccc2)CC1 (stereo unspecified) | / | / | / | 5 | / | 0
O=C1COc2ccccc2N1Cc1ccccc1Cl | -15 | -6 | 4 | 3 | 50* | 3
SMILES | PrP UTR inh | CCHFV vOTU inh | PrPC TRFRET | RN4220 kill | PfHsp40 rescue | ugtP null kill
COc1cc(OC)c(NC(=O)C(=O)CC(=O)c2ccc(C)cc2C)cc1Cl | 10 | 6 | 2 | 85* | 1 | 69
O=C(NC(=S)Nc1ccc(F)c(Cl)c1)C1CC1 | -23 | 2 | 1 | -5 | 3 | 13
CC(CN1CCCC1CN1C(N)=NCC1Cc1ccccc1)N1CC(Cc2ccccc2)N(CCCC2CCCC2)C1=N (stereo unspecified) | / | / | / | 101* | / | 100*
CCOc1ccc2nc(SCC(=O)N3c4ccccc4Sc4ccccc43)sc2c1 | -16 | 1 | 9 | -3 | 0 | 26
CC(C)CCN1C(=O)c2ccc(C(=O)Nc3ccc(Br)cc3C(=O)O)cc2C1=O | -13 | 4 | 4 | 98* | -1 | 100*
COc1cc2cnncc2cc1OC | -50 | -4 | -4 | 3 | 0 | 11
COc1ccc(NC(=O)c2nc[nH]c2C(=O)N[C@@H](CC(C)C)C(=O)OC(C)(C)C)cc1 | -7 | 13 | 2 | / | 27* | /
O=[N+]([O-])c1cccnc1N1CCC(c2cc(-c3cccc(C(F)(F)F)c3)n[nH]2)CC1 | -13 | 21 | 1 | 8 | 14 | 90*
O=C(O)CCC(=O)CCC(=O)c1ccccc1 | -37 | 1 | 0 | 1 | 0 | -2
CCCCOc1ccc(Cc2cnc(N)nc2N)cc1 | -8 | -7 | -6 | 6 | ? | 66
CC(C)Cn1c(=O)n(C)c(=O)c2[nH]cnc21 | -25 | 1 | 1 | 4 | 37* | 1
O=C(NN=Cc1ccc(Cl)cc1)c1nc2ccc([N+](=O)[O-])cc2c(=O)[nH]1 | / | / | / | 0 | / | 5
Cc1c(C(Cc2ccccc2)=NO)c2ccccc2n1C | / | / | / | -2 | / | -4
CC(C)CC(NC(=O)c1nc[nH]c1C(=O)NCCNC(=O)OC(C)(C)C)C(=O)CNCCNC(=O)c1[nH]cnc1C(=O)NC(C)C(=O)OC(C)(C)C (stereo unspecified) | / | / | / | 8 | / | 2
Cc1nn(-c2cc(C)c3ccccc3n2)c2c1C1C(C2)C1(C)C (stereo unspecified) | -32 | -1 | 4 | -3 | 0 | 83*
COc1ccc(O)c(C=NN=Cc2cccc([N+](=O)[O-])c2)c1 | / | / | / | 3 | / | -1
FC(F)(F)c1ccc(Cl)c(NC(=S)N/N=C/c2ccccc2C(F)(F)F)c1 | -6 | -4 | -3 | / | 0 | /
O=C1OCC2=C1C(c1ccc(F)cc1)c1cc3c(cc1N2)OCO3 (stereo unspecified) | 50 | -32 | 13 | -2 | 1 | 10
COc1ccc(/C=N/NC(=O)c2nn(-c3ccc(C)c(C)c3)c(=O)c3ccccc23)cc1 | -8 | 5 | 6 | / | 1 | /
COc1cc(SC#N)ccc1N=Cc1c(C)[nH]n(-c2ccc(C)cc2C)c1=O | -10 | 4 | 15 | -16 | 38* | -4
COc1cccc(OC)c1C(=O)OCC(=O)Nc1cccnc1Cl | -1 | 4 | 10 | -1 | 58* | 2
CCN1C(=O)C2C(c3ccc(-c4ccc(C(C)=O)cc4)cc3)N[C@@](Cc3ccccc3)(C(=O)OC)C2C1=O (stereo partly specified) | / | / | / | 4 | / | 9
CCn1nc([N+](=O)[O-])c(C(C#N)c2nc3cc(C(F)(F)F)ccc3s2)c(Cl)c1=O (stereo unspecified) | -32 | 27 | -31 | 99* | 3 | 92*
C#CCOCCOCCOCCNc1nc(N2CCN(C(=O)C(CCC(=O)O)n3cc(C(N)CC(C)C)nn3)CC2)nc(N2CCN(C(=O)C(C(C)CC)n3cc(C(N)COC(=O)C(F)(F)F)nn3)CC2)n1 (stereo unspecified) | / | / | / | 8 | / | 3
CCCCCn1c(=O)c(C(=O)Nc2nc3ccccc3[nH]2)c(O)c2ccccc21 | -9 | 1 | 1 | 83 | 2 | 101*
CCOc1cc(C=NNc2cc(C)nc(-n3nc(C)cc3C)n2)ccc1O | / | / | / | -14 | / | 9
CCOC(=O)c1cccc(-n2cccc2C=C2NC(=O)N(CC(=O)O)C2=O)c1 | / | / | / | 3 | / | 5

Source: PubChem (several laboratories)
